Screens from PubChem BioAssay.
Pf Dd2 inh: blocks growth of Plasmodium falciparum Dd2 parasites. P. falciparum Dd2 growth, SYBR Green, 72 h; stronger effect = lower value. hit rate 2.3% among 94,000. activity change, % at 10 µM; in the data active = activity change below about -80%; inconclusive = no clear call, values can overlap the other calls
C diff HTS: blocks growth of Clostridium difficile. growth activity, negative = inhibition, % at 16 µg/mL (by protocol). Clostridium difficile clinical isolate growth, OD600, 24 h; stronger effect = lower value. hit rate 0.25% among 86,000;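 active = mean growth activity at or below -80% and every replicate also at or below -80%; inconclusive = mean at or below -80% but some replicate above -80%; inactive = mean growth activity above -80%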
Of the large screens only hits and unclear results are named; the others gave an inactive call. An excerpt weighted towards active compounds, which were near 2.4% of everything screened.

C[C@H](CO)N1C[C@H](C)[C@@H](CN(C)Cc2ccc3c(c2)OCO3)OCCCC[C@H](C)Oc2ccc(NC(=O)Cc3ccccc3)cc2C1=O	none
CC(=O)N(C)C[C@@H]1Oc2ncc(-c3cccnc3)cc2C(=O)N([C@H](C)CO)C[C@@H]1C	none
C[C@H](CO)N1C[C@H](C)[C@H](CN(C)Cc2ccc(C(=O)Nc3ccccc3N)cc2)Oc2c(NS(=O)(=O)c3ccc(F)cc3)cccc2C1=O	Pf Dd2 inh -85
COc1ccccc1S(=O)(=O)N(C)C[C@H]1OCc2ccccc2-c2c(n(C)c3ccccc23)C(=O)N([C@@H](C)CO)C[C@@H]1C	Pf Dd2 inh -87
COc1ccc(S(=O)(=O)N(C)C[C@@H]2OCCCC[C@H](C)Oc3ccc(NC(=O)Nc4cccc5ccccc45)cc3C(=O)N([C@H](C)CO)C[C@H]2C)cc1	Pf Dd2 inh -86.2
COCC#Cc1ccc2c(c1)O[C@@H](CN(C)S(=O)(=O)c1cccc(OC)c1)[C@H](C)CN([C@H](C)CO)S2(=O)=O	none
C[C@H](CO)N1C[C@H](C)[C@@H](CN(C)Cc2ccc(C(=O)Nc3ccccc3N)cc2)Oc2c(NS(=O)(=O)c3ccccc3)cccc2C1=O	none
C[C@H](CO)N1C[C@H](C)[C@H](CN(C)Cc2ccc(Cl)c(Cl)c2)Oc2ccc(NC(=O)CCCCCC(=O)Nc3ccccc3N)cc2C1=O	none (no result: C diff HTS)
COCC(=O)N(C)C[C@@H]1Oc2cc(C#Cc3ccccc3)ccc2S(=O)(=O)N([C@H](C)CO)C[C@@H]1C	Pf Dd2 inh -81.8
O=C(C[C@H]1C[C@H]2c3cc(NS(=O)(=O)c4ccc(F)cc4)ccc3O[C@H]2[C@@H](CO)O1)N1CCCCC1	none
Cc1cccc(S(=O)(=O)N(C)C[C@@H]2OCc3ccccc3-c3c(n(C)c4ccccc34)C(=O)N([C@H](C)CO)C[C@@H]2C)c1	Pf Dd2 inh -85.8 (no result: C diff HTS)
C[C@H](CO)N1C[C@H](C)[C@H](CN(C)S(=O)(=O)c2cccc(F)c2)OCc2ccccc2-c2c(n(C)c3ccccc23)C1=O	Pf Dd2 inh -90.9
CCCNC(=O)N1CCC2(CC1)CN(C(=O)CC1CC1)[C@H](CO)c1c2c2ccc(OC)cc2n1C	none
C[C@@H]1CN([C@H](C)CO)C(=O)c2cc(C#CCc3ccccc3)cnc2O[C@H]1CN(C)C(=O)C1CCCCC1	Pf Dd2 inh -82.8
O=C(CCN1CCCCC1)N[C@@H]1CC[C@H](CCNS(=O)(=O)c2ccc(Cl)cc2)O[C@@H]1CO	none
C[C@@H]1CN([C@@H](C)CO)C(=O)c2cccc(NC(=O)CCCCCC(=O)Nc3ccccc3N)c2O[C@@H]1CN(C)C(=O)Nc1ccc(C(F)(F)F)cc1	Pf Dd2 inh -90
CO[C@H]1CN(C)C(=O)c2cc(NS(=O)(=O)c3ccccc3)ccc2OC[C@@H](C)N(C(=O)NC(C)C)C[C@H]1C	none (no result: C diff HTS)
C[C@@H]1CCCCO[C@@H](CN(C)C(=O)Nc2ccc3c(c2)OCO3)[C@@H](C)CN([C@@H](C)CO)C(=O)c2cc(NC(=O)Nc3ccc(C(F)(F)F)cc3)ccc2O1	Pf Dd2 inh -92.3
COc1ccc2c3c([nH]c2c1)[C@@H](CO)N(C(=O)CN(C)C)CC31CCN(Cc2ccccc2)CC1	Pf Dd2 inh inconclusive
COc1ccc(S(=O)(=O)N(C)C[C@@H]2OCCCC[C@@H](C)Oc3ccc(NC(=O)Nc4ccc(C(F)(F)F)cc4)cc3C(=O)N([C@@H](C)CO)C[C@@H]2C)cc1	Pf Dd2 inh -87.5
C[C@@H]1CCCCO[C@H](CN(C)Cc2ccc(Cl)c(Cl)c2)[C@@H](C)CN([C@H](C)CO)C(=O)c2cc(NC(=O)CCCCCC(=O)Nc3ccccc3N)ccc2O1	Pf Dd2 inh -90
C[C@H](CO)N1C[C@H](C)[C@@H](CN(C)C(=O)C2CC2)Oc2cc(C#Cc3ccccc3)ccc2S1(=O)=O	none
Cc1cc(C(=O)Nc2cccc3c2O[C@@H](CN(C)Cc2ccc(C(=O)Nc4ccccc4N)cc2)[C@H](C)CN([C@H](C)CO)C3=O)n(C)n1	Pf Dd2 inh -92
C[C@@H]1CCCCO[C@H](CN(C)C(=O)C2CCCCC2)[C@@H](C)CN([C@@H](C)CO)C(=O)c2cc(NC(=O)Nc3ccc(F)cc3)ccc2O1	Pf Dd2 inh -90
C[C@@H]1CN([C@H](C)CO)S(=O)(=O)c2ccc(C#Cc3ccccc3)cc2O[C@H]1CN(C)C(=O)CN(C)C	none
C[C@H](CO)N1C[C@H](C)[C@H](CN(C)C(=O)Nc2ccccc2)Oc2c(NC(=O)CCCCCC(=O)Nc3ccccc3N)cccc2C1=O	none
COc1ccc2c3c([nH]c2c1)[C@@H](CO)N(C(=O)Nc1c(C)noc1C)CC31CN(CC2CCOCC2)C1	none
Cc1ccccc1-c1ccc([C@H]2[C@H]3CN(C(=O)NC4CCCC4)CC(=O)N3[C@H]2CO)cc1	none
N#C[C@@H]1[C@H](c2ccccc2-c2cccc(F)c2)[C@H](CO)N1C(=O)C1CCCC1	Pf Dd2 inh -95
N#C[C@@H]1[C@@H](c2ccc(-c3cccc(F)c3)cc2)[C@H](CO)N1C(=O)c1cccnc1	none
C[C@@H]1CN([C@@H](C)CO)C(=O)c2cccc(NC(=O)CCCCCC(=O)Nc3ccccc3N)c2O[C@@H]1CN(C)C(=O)Nc1ccc(F)cc1	Pf Dd2 inh -86
O=C(NC[C@@H]1CC[C@H]2[C@H](CN2S(=O)(=O)c2ccccc2[N+](=O)[O-])O1)Nc1ccccc1	none
COc1ccc(S(=O)(=O)N(C)C[C@@H]2OCCCC[C@@H](C)Oc3ccc(NS(=O)(=O)c4cccs4)cc3C(=O)N([C@H](C)CO)C[C@H]2C)cc1	none
COc1ccc2c3c([nH]c2c1)[C@H](CO)N(C(=O)Nc1ccc(F)cc1)CC31CN(Cc2cc(-c3ccccc3)on2)C1	none
CCCNC(=O)N1C[C@@H]2[C@H](c3ccccc31)[C@@H](CO)N2CC1CCCCC1	none
Cc1cccc(S(=O)(=O)N(C)C[C@H]2OCc3ccccc3-c3c(n(C)c4ccccc34)C(=O)N([C@H](C)CO)C[C@@H]2C)c1	none (no result: C diff HTS)
C[C@@H]1CN([C@@H](C)CO)C(=O)c2cccc(NC(=O)CCCCCC(=O)Nc3ccccc3N)c2O[C@@H]1CN(C)C(=O)Nc1cccc2ccccc12	Pf Dd2 inh -88
COc1ccccc1-c1cnc2c(c1)C(=O)N([C@H](C)CO)C[C@@H](C)[C@@H](CN(C)CC1CCOCC1)O2	none
CCC(=O)Nc1ccc2c(c1)OC[C@H](C)N(CCC(F)(F)F)C[C@H](C)[C@@H](OC)CN(C)C2=O	none
CCCC#Cc1ccc2c(c1)O[C@@H](CN(C)C(=O)c1ccccc1F)[C@H](C)CN([C@@H](C)CO)S2(=O)=O	Pf Dd2 inh -81.2
CCC(=O)Nc1ccc2c(c1)OC[C@@H](C)N(C(=O)Cc1ccccn1)C[C@@H](C)[C@@H](OC)CN(C)C2=O	none (no result: C diff HTS)
C[C@@H]1CCCCO[C@@H](CN(C)C(=O)C2CCCCC2)[C@@H](C)CN([C@@H](C)CO)C(=O)c2cc(NC(=O)NC3CCCCC3)ccc2O1	none
C[C@H]1CN([C@@H](C)CO)C(=O)c2cc(C#Cc3ccccc3)cnc2O[C@@H]1CN(C)C(=O)CCN1CCCCC1	none
O=C(c1ccncc1)N1C[C@@H]2[C@H](c3ccccc31)[C@H](CO)N2Cc1ccc(F)cc1	none
C[C@@H]1CN([C@H](C)CO)C(=O)c2cccc(NC(=O)CCCCCC(=O)Nc3ccccc3N)c2O[C@H]1CN(C)C(=O)Nc1ccc(F)cc1	none
C[C@@H]1CN([C@H](C)CO)C(=O)c2cc(C#CCc3ccccc3)cnc2O[C@@H]1CN(C)C(=O)C1CCC1	none
